The structures appear in SMILES notation. The source made the active and inactive calls. The call rests on the fitted dose curve; in most records, active means well fitted curve in the direction sought with a large enough effect; inconclusive means small, poorly fitted or top-dose-only effect, or another doubt; inactive means no such curve, though single readings can be large or run the other way.

This experiment in a line: Validation qHTS assay for inhibitors of Activation Induced Cytidine Deaminase (AID): UDG Counterscreen signal (AID 1347427). Conditions: biochemical UDG counterscreen, fluorescence signal; series mostly up to 115 µM. The text has this:
Assay Provider (PI) Patricia Gearhart Ph.D.
National Institute on Aging
National Institute of Health (NIH), Bethesda, MD
Assay Provider (PI) Rahul Kohli Ph.D.
Perelman School of Medicine
University of Pennsylvania, Philadelphia, PA
Activation-Induced Deaminase (AID) is a cytosine deaminase which converts cytosine into uracil within stretches of ssDNA. The presence of uracil in DNA initiates a cascade of mutagenic DNA repair to introduce point mutations and DNA double strand breaks. Specific targeting of AID to the immunoglobulin heavy chain loci (Igh) promotes mutagenesis in the antibody variable region for somatic hypermutation (SHM) or switch regions leading to class switch recombination (CSR). However, AID also plays a role in accumulating unnecessary mutations across the genome. Mis-targeting of AID results in the initiation of tumor development and leads to greater drug resistance among cancer cells when continually expressed. To identify an AID inhibitor, a small molecule library will be screened in collaboration with NCATS core facility at NIH. To confirm biological function, inhibitors will be examined in an in vitro murine B-cell activation assay and subsequent secondary validation screens. Top molecules will be further screened to identify inhibitory efficacy against a wild type primary splenocytes assay. Using these approaches, we hope to identify a small molecule with great efficacy and low toxicity for use as a molecular probe to further characterize AID's intricacies, or even as a therapeutic.
A FRET based analysis of cytosine deamination, was developed to identify potential inhibitors of AID catalytic activity. This screen has two signal output, Read 1 evaluates the AID inhibition response. The second readout (Read 2) evaluates UDG response and is uses as a counterscreen to exclude false positive inhibitors. Inhibition in AID and inactivity in the UDG signal is the desired outcome for this assay.
SEQUENCE No. (e.g., 1, 2, 3, etc.); […] (e.g., Cells, Incubation, Reagent, etc.); VALUE; DESCRIPTION
1a; Reagent; 3 uL; [4/3x] 1 uM AID/2.67 U/mL UDG
1b; Reagent; 3 uL; 2 U/mL UDG
1c; Reagent; 3 uL; 1 uM AID
2a; Compound; 46 nL; Follow-up plates (0.64 uM - 10 mM)
2b; Control; 46 nL; ATA ([…] - 10 mM)
3; Time; 10 min; incubation at room temperature
5; Time; 4 hr; incubation at room temperature
6; Reagent; 4 uL; [2x] 250 mM NaOH
7; Time; 15 sec; centrifuge at 1000 rpm
8; Time; 30 min; incubation at room temperature
9a; Detection; fluorescence (Read 1: AID); EnVision (PerkinElmer) plate reader, 540 excitation and 590 emission filters
9b; Detection; fluorescence (Read 2: UDG); EnVision (PerkinElmer) plate reader, 560 excitation and 665 emission filters
NOTES (numbers refer to sequence above)
1a; Reagents were dispensed in a medium-binding black solid-bottom Greiner plates (789176F) using a BioRptr liquid dispenser. Dispense 3 uL of [4/3x] 1 uM AID (provided by Kohli lab) and [4/3x] 2 U/mL UDG (NEB M0280L) into columns 1, 2, 5 to 48.
1b; Dispense 3 uL of [4/3x] 2 U/mL UDG into column 3.
1c; Dispense 3 uL of [4/3x] 1 uM AID into column 4.
2b; 10 mM Aurintricarboxylic Acid (Sigma A1895) (ATA, 8-point, n = 2, 1:2.5 dilution in column 2) double pin-transferred (Dip Factor = 2) using the Kalypsys (Wako USA) pintool equipped with a 1536 pinhead for a [final] range of 186 nM - 114 uM.
3; Room temperature incubation.
4; Dispense 1 uL of substrate mixture from the Kohli lab [4x] […] DJC20 and [4x] 250 nM DJC23 into columns 1 to 48 .
5; Room temperature incubation.
6; Dispense 4 uL of substrate mixture [2x] 250 mM NaOH into columns 1 to 48.
7; Centrifugation step to remove bubbles.
8; Room temperature incubation
9a; Fluorescence signal (column label AID) was read using the EnVision plate reader. Excitation filter = 540(8) nm, barcode = 311; Emission filter = 590(20) nm, barcode = 217; Mirror = D555, barcode = 405.
9b; Fluorescence signal (column label UDG) was read using the EnVision plate reader. […]
Background: qHTS replaces the single test concentration by a dilution series.
As to `COc1ccccc1N1CCN(CCN2C(=O)CC3(CCCC3)CC2=O)CC1`, the compound was classed as inactive.

Turning to `O=C1NC(c2cccc([N+](=O)[O-])c2)=CCN1c1ccccc1O`, the outcome was inactive. With `Brc1ccc([C@H]2CN3CCSC3=N2)cc1` the entry was “inactive”; with `NC(N)=NCCCCN=C(N)N`, “inactive”; with `Cc1nn(-c2ccccc2)c(C)c1/C=N/N1CCN(Cc2ccccc2)CC1`, “inactive”. With `CC(C)N(CCC(=O)c1ccc2ccccc2c1)Cc1ccccc1` the entry was “inactive”. The result for `CN(C)c1cc2c(Nc3ccc4c(cnn4Cc4ccccc4)c3)ncnc2cn1` reads “inactive”; that for `Clc1ccc2c(c1)N=C(N1CCNCC1)c1ccccc1N2`, “inactive”; that for `COC(=O)C1=CO[C@@H](O)[C@@H]2C(CO)=CC[C@H]12`, “inactive”.

As for `Nc1ncnc2n[nH]c(Nc3ccc(F)cc3)c12`, the call was inactive. The result for `CCN(CC)CCNC(=O)c1ccc(NS(C)(=O)=O)cc1` reads “inactive”; that for `Cn1cnc2c(NCc3ccccc3)nc(NCCO)nc21`, “inactive”.

Consider `N[C@@H](Cn1ccc(=O)c(O)c1)C(=O)O`, for which the outcome was inactive. The result for `O=[N+]([O-])c1ccc(-c2nc(-c3ccc(F)cc3)c(-c3ccncc3)[nH]2)cc1` reads “inactive”; that for `O=C1NC(=O)/C(=C/c2ccc3c(c2)OC(F)(F)O3)S1`, “inactive”. With `C[N+](C)(C)CCO` the entry was “inactive”.

In the case of `COc1cccc2c1[C@@H]1CN(CCCCn3c(=O)[nH]c4c(sc5ncc(-c6ccccc6)nc54)c3=O)C[C@@H]1CO2`, the compound was called inactive.

The values above are taken from PubChem BioAssay (NCATS).
